This passage reports Potency results from PubChem BioAssay (Tox21).

Molecules are shown by their SMILES. Several values for one entry are separate records, joined by “and”; a condition that tells them apart may be missing. Equal values may be shown once. Inconclusive results are not listed. Where a structure was tested more than once in an assay, its records may differ in their call. Activity calls are given as the source filed them. Unless noted, the call rests on the fitted dose curve.

Test [1] can be described thus: Nuclear factor erythroid 2-related factor 2/antioxidant responsive element (Nrf2/ARE) small molecule agonists: qHTS cell viability counter screen in human keratinocytes (AID 1919968; active means well fitted curve in the direction sought with a large enough effect in the repeat runs; an effect the other way counts as inactive or inconclusive; further: nearly all actives have a fitted effect of over 55% in size; further: potency means the concentration at half of the fitted maximal effect). In a few lines:
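Fluorescence read-out from CellTiter-Fluor after 1 h at 37 C. Wells held HaCaT-derived ARE-luciferase reporter cells (1,500/well) treated 23 h with DMSO-dissolved compounds. Run in the same wells as the luciferase agonist read.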
On the technique in general: Quantitative high-throughput screening tests each substance at several concentrations.

Test [2] can be described thus: Nuclear factor erythroid 2-related factor 2/antioxidant responsive element (Nrf2/ARE) small molecule agonists: luciferase reporter gene qHTS assay in human keratinocytes (AID 1919969; further: nearly all actives have a fitted effect of over 35% in size). (Reporter assays use an easily measured gene product as a stand-in for the process of interest.)
Test [3] deals with Gonadotropin-releasing hormone receptor (Homo sapiens) (UniProt P30968). The test can be described thus: Human gonadotropin-releasing hormone receptor (GnRHR) small molecule agonists, calcium flux assay in GnRHR-HEK293 cells (AID 1920063). Further: nearly all actives have a fitted effect of over 35% in size. In a few lines:
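Calcium-dye fluorescence, Ex/Em=480/540, recorded every 1 sec over 3 min after compound addition to GnRHR-HEK293 cells. Cells had been seeded 18 hours earlier and dye-loaded for 1 hour at 37 C. Fifteen concentrations, triplicates.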

In test [4] the target is KiSS-1 receptor (Homo sapiens) (UniProt Q969F8). The test can be described thus: Human kisspeptin (KISS1R) small molecule agonists, calcium flux assay in KISS1R-HEK293 cells (AID 1920064; active means well fitted curve in the direction sought with a large enough effect in the repeat runs; an effect the other way counts as inactive or inconclusive). In a few lines: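 Calcium flux read-out: kinetic fluorescence at Ex/Em=480/540, 1 s intervals over 3 min, after pin-tool compound addition to dye-loaded KISS1R-HEK293 cells. Fifteen concentrations, triplicates.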
Chain of KiSS-1 receptor (Homo sapiens) (Q969F8 whole entry, looked up): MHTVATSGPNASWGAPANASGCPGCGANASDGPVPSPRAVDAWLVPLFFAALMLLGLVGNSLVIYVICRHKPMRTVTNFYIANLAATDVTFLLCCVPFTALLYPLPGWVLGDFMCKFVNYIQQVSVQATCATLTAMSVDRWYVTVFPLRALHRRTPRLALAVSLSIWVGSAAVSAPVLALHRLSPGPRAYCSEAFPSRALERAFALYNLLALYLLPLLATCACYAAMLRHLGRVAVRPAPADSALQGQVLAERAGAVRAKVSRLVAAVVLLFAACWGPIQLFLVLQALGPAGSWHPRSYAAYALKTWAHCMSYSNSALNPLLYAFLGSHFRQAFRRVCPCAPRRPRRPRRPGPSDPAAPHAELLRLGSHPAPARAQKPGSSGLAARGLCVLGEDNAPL
(Calcium assays in cells follow changes in intracellular calcium, usually with a dye or a luminescent sensor.)

Test [5] is described as follows: G protein-coupled receptor (GPCR) small molecule agonists, calcium flux assay: HEK293 wild type cell line counter screen (AID 1920065). An outline of the steps:
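Agonist mode; 18 h seeding at 37 C, 1 h dye load at 37 C; compounds pinned from DMSO, ATP as positive control; kinetic fluorescence 480/540 nm, 3 min, 1 s reads; 15 concentrations, triplicate.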

Test [6] is described as follows: p53 small molecule agonists, cell-based qHTS assay with human liver microsomes (AID 1963577).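 Further: p53 response element beta-lactamase reporter cells with liver microsomes plus NADPH.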 An outline of the steps:
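In this qHTS, p53 response-element beta-lactamase cells receive test compound together with a microsome/NADPH activating system (0.5 mg/mL final each) and are incubated 16 h at 37 C before LiveBLAzer fluorescence detection.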

Test [7] in a line: p53 small molecule agonists, cell-based qHTS assay with rat liver microsomes (AID 1963578). An outline of the steps: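 Agonist mode in p53RE-bla reporter cells, with compounds co-incubated 16 h at 37 C alongside 0.5 mg/mL rat liver microsomes and 0.5 mg/mL NADPH (final), followed by a 2 h LiveBLAzer detection step.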
Test [8] can be described thus: p53 small molecule agonists, cell-based qHTS assay with human liver microsomes: qHTS cell viability counter screen (AID 1963579). Further: nearly all actives have a fitted effect of over 45% in size. Further: potency means the concentration at half of the fitted maximal effect. In a few lines:
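Metabolically activated exposure: compounds, human liver microsomes and NADPH (0.5 mg/mL final apiece) were added to p53RE-bla cells seeded 5 h earlier, left 16 h at 37 C, and then assessed for viability by CellTiter-Glo luminescence.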

A short description of test [9]: p53 small molecule agonists, cell-based qHTS assay with rat liver microsomes: qHTS cell viability counter screen (AID 1963580). Further: nearly all actives have a fitted effect of over 45% in size. Further: potency means the concentration at half of the fitted maximal effect. In a few lines: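 Luminescent ATP readout (CellTiter-Glo, 30 min at room temperature) reports viability of p53RE-bla HCT-116 cells after 16 h at 37 C with test compounds under metabolic activation by rat liver microsomes and NADPH at 0.5 mg/mL final each.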

Test [10] can be described thus: p53 small molecule agonists, cell-based qHTS assay: qHTS cell viability counter screen (AID 1963581). Further: nearly all actives have a fitted effect of over 45% in size. An outline of the steps:
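Cytotoxicity read-out: ATP-based luminescence (CellTiter-Glo, 30 min RT) measured in the same wells as the p53 reporter assay, HCT-116 p53RE-bla cells, 16 h compound exposure at 37 C.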

Test [11] is described as follows: p53 small molecule agonists, cell-based qHTS assay (AID 1963582; active means well fitted activation curve with a large enough effect in the signal ratio in the repeat runs, not every such curve was filed as active; the % refers to the signal ratio). In a few lines: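 Fluorescence intensity read-out of a beta-lactamase reporter under a p53 response element. Cells were exposed to DMSO-dissolved compounds for 16 h at 37 C, then developed with FRET substrate for 2 h at RT.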
Test [12] has as its target 5-hydroxytryptamine receptor 2A (Homo sapiens) (UniProt P28223). The test can be described thus: 5-hydroxytryptamine receptor 2A (HTR2A) small molecule antagonists, cell-based qHTS assay (AID 1963586). Further: nearly all actives have a fitted effect of over 45% in size. Further: potency means the concentration at half of the fitted maximal effect. An outline of the steps:
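CHO cells stably expressing human HTR2A were plated for 18 h at 37 C, then loaded with calcium dye for 1 h. Compounds were preincubated 5 min at room temperature before DOI (4 nM solution) was added. Kinetic fluorescence was read for 3 min.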

The target is the same in test [13]. Briefly: 5-hydroxytryptamine receptor 2A (HTR2A) small molecule agonists, cell-based qHTS assay (AID 1963587). Further: nearly all actives have a fitted effect of over 30% in size. In a few lines:
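HTR2A-CHO cells, plated 18 h at 37 C/5% CO2, dye-loaded 1 h at 37 C; compounds in DMSO added by pin tool (agonist mode). Intracellular calcium flux read as kinetic fluorescence on FDSS over 2 min at 1 s intervals.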

In test [14] the target is Muscarinic acetylcholine receptor M1 (Homo sapiens) (UniProt P11229). Briefly: Cholinergic receptor muscarinic 1 (CHRM1) small molecule antagonists, cell-based qHTS assay (AID 1963588). Further: nearly all actives have a fitted effect of over 40% in size. An outline of the steps: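 Compounds were tested at 15 concentrations in three independent runs. Dye-loaded CHRM1-CHO cells were exposed 5 min at room temperature before stimulation by acetylcholine added at 50nM. Intracellular calcium was read kinetically on FDSS for 3 min.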
Chain of Muscarinic acetylcholine receptor M1 (Homo sapiens) (P11229 whole entry, looked up): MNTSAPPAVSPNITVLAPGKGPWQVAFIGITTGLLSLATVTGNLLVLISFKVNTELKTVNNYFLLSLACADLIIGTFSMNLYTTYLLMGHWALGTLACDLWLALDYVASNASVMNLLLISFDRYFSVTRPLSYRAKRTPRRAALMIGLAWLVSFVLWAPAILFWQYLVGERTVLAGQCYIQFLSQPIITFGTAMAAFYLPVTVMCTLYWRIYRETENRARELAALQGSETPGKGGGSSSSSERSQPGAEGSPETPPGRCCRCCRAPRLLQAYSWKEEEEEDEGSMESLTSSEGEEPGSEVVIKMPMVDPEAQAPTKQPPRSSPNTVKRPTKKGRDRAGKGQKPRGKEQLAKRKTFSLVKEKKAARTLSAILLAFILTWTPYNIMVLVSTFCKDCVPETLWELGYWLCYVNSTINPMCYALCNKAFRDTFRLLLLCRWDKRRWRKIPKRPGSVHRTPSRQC

The target is the same in test [15]. Briefly: Cholinergic receptor muscarinic 1 (CHRM1) small molecule agonists, cell-based qHTS assay (AID 1963589). Further: nearly all actives have a fitted effect of over 35% in size. An outline of the steps:
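Calcium flux read-out: kinetic fluorescence at 1 sec intervals after pin-tool compound addition to dye-loaded CHRM1-CHO cells (human M1). Agonist mode; 15 concentrations tested in triplicate independent runs.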

Test [16] addresses Beta-2 adrenergic receptor (Homo sapiens) (UniProt P07550). The test can be described thus: Adrenergic beta2 receptor (ADRB2) small molecule antagonists, cell-based qHTS assay (AID 1963592). Further: series mostly up to about 92 µM; nearly all actives have a fitted effect of over 50% in size. In a few lines:
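Assay format: CHO-ADRB2 cells, 18-20hr seeding at 37C/5% CO2, then compound plus 1nM isoproterenol agonist mix for 0.5hr RT. Homogeneous time-resolved fluorescence cAMP detection after 1hr, expressed as 665/615 nm ratio.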

The target is the same in test [17]. The test can be described thus: Adrenergic beta2 receptor (ADRB2) small molecule agonists, cell-based qHTS assay (AID 1963593).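 Further: CHO cells stably overexpressing human ADRB2.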 An outline of the steps:
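CHO cells stably over-expressing ADRB2 were plated overnight at 37C, then dosed with compounds plus a stimulation mix containing 100uM IBMX and 25uM Ro-20-1724 for 0.5hr at room temperature. cAMP was measured by HTRF competition, 1hr.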

Test [18] concerns the target D(2) dopamine receptor (Homo sapiens) (UniProt P14416). The test can be described thus: Dopamine D2 receptor (DRD2) small molecule agonists, cell-based qHTS assay (AID 1963594). Further: nearly all actives have a fitted effect of over 35% in size. An outline of the steps: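 HEK293 cells stably expressing DRD2 were cultured 24 h at 37 C, then given Ro20-1724 (0.1 mM final) and compounds for 10 min at room temperature. NKH477 (200nM) was then added for 30 min. cAMP was read by HTRF.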

Test [19] shares this target. Briefly: Dopamine D2 receptor (DRD2) small molecule antagonists, cell-based qHTS assay (AID 1963595; active means well fitted inhibition curve with a large enough effect in the signal ratio in the repeat runs, with a control signal flat; the % refers to the signal ratio). In a few lines: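 Human DRD2 antagonist qHTS measuring cAMP by HTRF. The cells are exposed to compound for 10 min, then to NKH477 (200 nM) and quinpirole (12 nM) for 30 min at RT, with Ro20-1724 (0.1 mM) present throughout.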
The nature of test [20]: cAMP Responsive Elements (CRE) small molecule antagonists, cell-based qHTS assay (AID 1963591; active means well fitted inhibition curve with a large enough effect in the signal ratio in the repeat runs, not every such curve was filed as active; the % refers to the signal ratio). In a few lines: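 HEK293T CRE-bla; 18 h preincubation; compound pin-transfer; NKH477 0.25 uM final, 3 h, 37 C; LiveBLAzer FRET substrate 2 h RT.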

Chain of 5-hydroxytryptamine receptor 2A (Homo sapiens) (P28223 whole entry, looked up): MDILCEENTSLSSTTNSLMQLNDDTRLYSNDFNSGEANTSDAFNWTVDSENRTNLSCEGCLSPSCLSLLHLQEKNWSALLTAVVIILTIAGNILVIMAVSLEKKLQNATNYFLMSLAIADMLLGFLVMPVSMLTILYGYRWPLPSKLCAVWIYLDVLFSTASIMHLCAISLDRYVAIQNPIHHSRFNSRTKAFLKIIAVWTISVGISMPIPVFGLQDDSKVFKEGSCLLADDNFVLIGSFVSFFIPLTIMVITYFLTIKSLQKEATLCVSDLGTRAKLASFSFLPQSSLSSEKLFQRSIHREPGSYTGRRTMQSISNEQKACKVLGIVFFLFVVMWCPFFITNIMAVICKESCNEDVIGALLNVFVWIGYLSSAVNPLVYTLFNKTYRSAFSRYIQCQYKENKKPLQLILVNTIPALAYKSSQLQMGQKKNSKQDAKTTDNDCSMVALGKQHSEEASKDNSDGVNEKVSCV
Chain of Gonadotropin-releasing hormone receptor (Homo sapiens) (P30968 whole entry, looked up): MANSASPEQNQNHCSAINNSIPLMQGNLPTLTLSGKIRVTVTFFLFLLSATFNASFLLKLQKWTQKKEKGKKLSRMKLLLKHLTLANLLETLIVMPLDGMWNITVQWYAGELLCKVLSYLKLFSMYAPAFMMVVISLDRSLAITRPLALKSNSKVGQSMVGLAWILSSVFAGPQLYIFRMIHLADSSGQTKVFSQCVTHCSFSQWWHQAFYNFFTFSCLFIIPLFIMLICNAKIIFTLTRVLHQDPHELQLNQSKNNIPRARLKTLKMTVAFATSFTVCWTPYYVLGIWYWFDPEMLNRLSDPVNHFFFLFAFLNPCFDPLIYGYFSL
Chain of D(2) dopamine receptor (Homo sapiens) (P14416 whole entry, looked up): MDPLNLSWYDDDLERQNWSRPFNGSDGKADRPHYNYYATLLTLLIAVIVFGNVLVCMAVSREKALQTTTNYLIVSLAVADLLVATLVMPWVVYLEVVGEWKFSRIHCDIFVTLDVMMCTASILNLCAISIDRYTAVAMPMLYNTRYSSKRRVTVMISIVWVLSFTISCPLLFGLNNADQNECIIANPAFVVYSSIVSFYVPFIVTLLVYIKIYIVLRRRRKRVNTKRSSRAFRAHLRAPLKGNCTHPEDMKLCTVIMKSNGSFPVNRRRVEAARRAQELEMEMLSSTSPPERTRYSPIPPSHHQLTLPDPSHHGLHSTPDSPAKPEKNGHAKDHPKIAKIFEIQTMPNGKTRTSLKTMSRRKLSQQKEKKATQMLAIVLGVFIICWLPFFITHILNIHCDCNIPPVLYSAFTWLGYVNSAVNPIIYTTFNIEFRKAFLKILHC
Chain of Beta-2 adrenergic receptor (Homo sapiens) (P07550 whole entry, looked up): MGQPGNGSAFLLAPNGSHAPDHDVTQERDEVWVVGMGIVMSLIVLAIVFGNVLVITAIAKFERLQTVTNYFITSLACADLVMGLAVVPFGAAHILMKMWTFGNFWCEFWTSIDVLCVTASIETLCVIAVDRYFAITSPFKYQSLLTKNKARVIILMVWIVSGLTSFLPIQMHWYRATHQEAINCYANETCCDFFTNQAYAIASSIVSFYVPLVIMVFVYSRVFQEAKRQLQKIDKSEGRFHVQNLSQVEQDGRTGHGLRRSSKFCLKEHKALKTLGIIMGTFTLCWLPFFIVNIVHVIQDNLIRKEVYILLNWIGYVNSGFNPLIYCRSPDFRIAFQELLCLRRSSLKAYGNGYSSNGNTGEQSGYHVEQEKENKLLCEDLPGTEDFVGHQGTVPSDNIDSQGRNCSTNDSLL

On to `Cc1ccc(C(=O)c2cc(O)c(O)c([N+](=O)[O-])c2)cc1`, for which the Potency was 30.6 µM (active) in test [1]; 45.8 µM (active) and inactive in test [8]. In addition, the Potency entry in [2], in [3], in test [4], in [5], in test [6] and in [7] was “inactive” in each case. The Potency entry in [9], in test [10], in test [11], in test [12], in [13] and in test [14] was “inactive” each time. Also, the Potency result in test [15], in test [16], in test [17], in test [18] and in test [19] was “inactive” each time.

For `CCOc1cc(NC(C)=O)ccc1C(=O)OC`, the Potency result in test [1], in test [2], in test [3], in test [4], in test [5] and in test [6] was “inactive” in each case. For the same compound, the Potency entry in test [7], in test [8], in [9], in [10], in [11] and in test [12] was “inactive” throughout. For the same compound, the Potency result in test [13], in test [14], in test [15], in test [20], in test [16] and in test [18] was “inactive” in each case. Also, in test [19], the Potency entry was “inactive”.

Consider `CNCCS(=O)(=O)O`, for which the Potency entry in [1], in test [2], in [3], in [4], in test [5] and in [6] was “inactive” each time. Also, the Potency entry in test [7], in test [8], in test [9], in test [10], in [11] and in [12] was “inactive” in each case. For the same compound, the Potency result in test [13], in test [14], in test [15], in test [20], in [16] and in [17] was “inactive” in each case. The Potency result in test [18] and in test [19] was “inactive” throughout.

Turning to `Brc1cc(Br)cc(Br)c1`, the Potency entry in test [1], in test [2], in [3], in test [4], in test [5] and in [6] was “inactive” in each case. The Potency entry in test [7], in test [8], in [9], in [10], in [11] and in test [12] was “inactive” in each case. Moreover, the Potency result in test [13], in test [14], in [15], in [20], in test [18] and in test [19] was “inactive” in each case.

On to `O=C(O)CNC(=O)c1ccc(CO)o1`, for which the Potency result in [1], in test [2], in test [3], in test [4], in [5] and in test [6] was “inactive” throughout. Besides, the Potency entry in [7], in test [8], in test [9], in [10], in [11] and in [12] was “inactive” throughout. Besides, the Potency entry in [13], in test [14], in test [15], in test [20], in test [16] and in test [17] was “inactive” in each case. Moreover, the Potency result in [18] and in test [19] was “inactive” each time.

With `COc1ccc(-c2coc3cc(O)cc(O)c3c2=O)cc1`, the Potency entry in test [1], in test [2], in test [3], in test [4], in test [5] and in test [6] was “inactive” throughout. The Potency entry in [7], in test [8], in test [9], in test [10], in [11] and in [13] was “inactive” in each case. The Potency result in test [14], in test [15], in test [18] and in test [19] was “inactive” in each case. For the same compound, the Potency result in test [12] is “inactive and 33.4 µM (active)”.

For the compound `O=c1c(-c2ccc(O)cc2)coc2cc(O)ccc12`, the Potency result in test [1], in test [2], in test [3], in test [4], in test [5] and in test [6] was “inactive” in each case. Moreover, the Potency entry in test [7], in [8], in test [10], in [11], in test [13] and in [14] was “inactive” each time. In addition, the Potency entry in [15], in [16], in [18] and in test [19] was “inactive” in each case. Moreover, the Potency in test [9] is 10.1 µM (active); in test [12], 33.4 µM (active).
